From PubChem BioAssay (Tox21)
Records with an inconclusive call do not appear. Entries that show only a call come without a potency. Active and inactive are the calls of the source. Calls follow the shape of the full dose curve.

What follows are molecules tested against Beta-2 adrenergic receptor (Homo sapiens) (UniProt P07550) (assay: Adrenergic beta2 receptor (ADRB2) small molecule agonists, cell-based qHTS assay (AID 1963593)). Details: CHO-ADRB2 cells, cAMP HTRF, 30 min; series mostly up to 42.5 µM.
Chain of Beta-2 adrenergic receptor (Homo sapiens) (P07550 whole entry, looked up): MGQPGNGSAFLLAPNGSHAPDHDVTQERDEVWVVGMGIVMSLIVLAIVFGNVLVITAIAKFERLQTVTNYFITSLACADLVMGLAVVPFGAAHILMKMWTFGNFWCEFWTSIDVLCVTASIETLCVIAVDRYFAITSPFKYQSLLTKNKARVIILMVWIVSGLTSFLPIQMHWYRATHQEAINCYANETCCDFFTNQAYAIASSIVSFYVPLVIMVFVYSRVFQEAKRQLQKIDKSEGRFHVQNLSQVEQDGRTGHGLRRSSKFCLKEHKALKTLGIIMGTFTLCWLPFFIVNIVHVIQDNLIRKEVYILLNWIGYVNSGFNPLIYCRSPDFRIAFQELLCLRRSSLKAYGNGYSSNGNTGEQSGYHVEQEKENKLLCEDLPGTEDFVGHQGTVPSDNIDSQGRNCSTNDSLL
Excerpt: National Center for Advancing Translational Sciences [NCATS]
Division of Preclinical Innovation [DPI]
U.S. Environmental Protection Agency [EPA]
National Institutes of Environmental Health Sciences [NIEHS]
National Toxicology Program [NTP]
U.S. Food and Drug Administration [FDA]
Beta adrenergic receptors (Beta-ARs) belong to the G-protein coupled receptor (GPCR) superfamily, includes three subtypes - beta1, beta2, and beta3. Beta1-AR is the predominant receptor subtype expressed in the heart, and beta2-AR is expressed in the kidney, lung, blood vessel and in the heart, and beta3 is found in the adipocytes. Beta1 and 2 ARs couple to Gs protein and elevate cyclic adenosine mono phosphate (cAMP), which activates protein kinase A and leads to the downstream signaling responsible for the physiological actions. Beta-AR agonists or antagonists are the most prescribed therapeutic agents for heart failure and asthma, and these were one of the first target receptors for the rational drug design. Tox21 10K compound library was screened using the cAMP-Gs dynamic assay (Cisbio Bioassays, Shelton, CT) to identify agonists/antagonists of the Gs-coupled human adrenergic, beta2 receptor (ADRB2) in the CHO-ADRB2 cell line (Codex BioSolutions, Inc. Gaithersburg, MD), which stably over-expresses ADRB2. The principle of cAMP-Gs dynamic assay is based on HTRF technology, which facilitates the fluorescence resonance energy transfer (FRET) between donor Europium cryptate and acceptor d2-labeled cAMP. The cAMP generated within cells competes with the red acceptor, d2-labled cAMP, for binding to the monoclonal anti-cAMP-cryptate (Europium donor). An increase in intracellular cAMP leads to the disruption of FRET signal, and the signal is inversely proportional to the cAMP concentration. Isoproterenol HCl (Sigma-Aldrich, St. Louis, MO) was used as a positive control in the screening.
Tox21 Assay Protocol Summary:
CHO-ADRB2 cells were dispensed at 1,000/well in 4uL assay medium into white/solid 1536-well plates (Greiner Bio-One North America Inc., Monroe, NC) using a Multidrop Combi dispenser (ThermoFisher Scientific, Waltham, MA). The assay plates were incubated at 37C and 5% CO2 for an overnight (18-20hr). Then positive control and test compounds dissolved in DMSO were transferred to the assay plates at 23nL using a Pintool station (Wako, San Diego, CA). Following the compound and positive control transfer, 1uL stimulation mix containing 100uM IBMX and 25uM Ro-20-1724 was added to each well of the assay plates using BioRAPTR Flying Reagent Dispenser (FRD, Beckman Coulter, Brea, CA). The assay plates were incubated at room temperature for 0.5hr. Then 2.5ul each d2-labled cAMP and anti-cAMP-cryptate solutions were added separately to each well of the assay plates using an FRD and the assay plates were incubated at room temperature for 1hr.

Structure (SMILES)	Potency	activation
O=[N+]([O-])c1ccc(/C=N\O)o1	inactive	
C/C=C/C(=O)CC	inactive	
C=CCOc1nc(OCC=C)nc(OCC=C)n1	inactive	
Cc1ccc(N(CC2=NCCN2)c2cccc(O)c2)cc1	inactive	
Nc1ccc(S(=O)(=O)O)c(N)c1	inactive	
O=C(CCOCCOCCOCCOCCC(=O)Nc1c(I)cc(I)c(C(=O)O)c1I)Nc1c(I)cc(I)c(C(=O)O)c1I	inactive	
CO[Si](C)(OC)c1ccccc1	inactive	
OCCCO	inactive	
NS(=O)(=O)c1cc(-c2nn[nH]n2)c(NCc2cccs2)cc1Cl	inactive	
O=c1[nH]c(=O)c2[nH]c(=O)[nH]c2[nH]1		11.5% [at 8.39 µM] (inactive)
CN(C)C/C=C(/c1ccc(Br)cc1)c1cccnc1	inactive	
CC(C)COC(=O)c1ccccc1	inactive	
CN(C)CCCOC1(Cc2ccccc2)CCCCCC1	inactive	
CCCC(C)C(=O)OCC (stereo not given)	inactive	
CN1Cc2cc(C(=O)N3CCC(C4CCNCC4)CC3)ccc2N[C@@H](CC(=O)O)C1=O	inactive	
CC(=O)CC(=O)OC(C)(C)C	inactive	
COC(=O)N/N=C/c1c[n+]([O-])c2ccccc2[n+]1[O-]	inactive	
CCOC(=O)c1ccc(NC(=O)CN2CCCCC2)cc1	inactive	
CCCCCCCCCCCCOC(=O)c1ccc(O)cc1	inactive	
C=CCOC(=O)/C=C\C(=O)OCC=C	inactive	

Structure (SMILES)	Potency	activation
N#Cc1c(F)cccc1F	inactive	
Cc1nc2ccccc2n1Cc1ccc(Cl)cc1	inactive	
CCCCCCCCCCC(=O)O	inactive	
COc1ccc(-n2nc(C(F)F)cc2-c2ccc(S(C)=O)cc2)cc1 (stereo not given)	inactive	
Cc1nccn1CC1CCc2c(c3ccccc3n2C)C1=O (stereo not given)	inactive	
NCC(=O)O	inactive	
CCCCOC(=O)C(C)O (stereo not given)	inactive	
CN1CCN(N)CC1	inactive	
CCCCC(CC)COC(=O)COc1ccc(Cl)cc1Cl (stereo not given)	inactive	
COc1ccc2c(c1)C(=O)N(CCc1ccc(S(=O)(=O)NC(=O)NC3CCCCC3)cc1)C(=O)C2(C)C	inactive	
FC(F)(F)C(F)(F)C(F)(F)C(F)(F)CCI	inactive	
NCCCNCCSP(=O)(O)O		-33.3% [at 8.39 µM] (inactive)
Oc1ccccc1Cc1ccccc1O	inactive	
O=C=NCc1cccc(CN=C=O)c1	inactive	
OCCNCc1ccccc1	inactive	
Clc1ccc2n[nH]nc2c1	inactive	
Oc1cccc2[nH]ccc12	inactive	
CCOCC(O)COc1ccc(NC(=O)CC[S+](C)C)cc1 (stereo not given)	inactive	
CC(=O)C(C)=O	inactive	
Cc1ccccc1CCO	inactive	
